Assays:
Assay in all cases: log2 ratio of Biotin-Ahx-Ub-VS probe labelling (fragment/DMSO); higher = less target engagement (more negative = stronger competition), active = hit call of the paper (q ≤ 0.05, log2 ratio ≤ -1)
Conditions in all cases: compound concentration: 200 uM; treatment time: 3 h
USP42 = biological target: T1, USP42 (UniProt Q9H9J4)
T1 sequence (whole entry): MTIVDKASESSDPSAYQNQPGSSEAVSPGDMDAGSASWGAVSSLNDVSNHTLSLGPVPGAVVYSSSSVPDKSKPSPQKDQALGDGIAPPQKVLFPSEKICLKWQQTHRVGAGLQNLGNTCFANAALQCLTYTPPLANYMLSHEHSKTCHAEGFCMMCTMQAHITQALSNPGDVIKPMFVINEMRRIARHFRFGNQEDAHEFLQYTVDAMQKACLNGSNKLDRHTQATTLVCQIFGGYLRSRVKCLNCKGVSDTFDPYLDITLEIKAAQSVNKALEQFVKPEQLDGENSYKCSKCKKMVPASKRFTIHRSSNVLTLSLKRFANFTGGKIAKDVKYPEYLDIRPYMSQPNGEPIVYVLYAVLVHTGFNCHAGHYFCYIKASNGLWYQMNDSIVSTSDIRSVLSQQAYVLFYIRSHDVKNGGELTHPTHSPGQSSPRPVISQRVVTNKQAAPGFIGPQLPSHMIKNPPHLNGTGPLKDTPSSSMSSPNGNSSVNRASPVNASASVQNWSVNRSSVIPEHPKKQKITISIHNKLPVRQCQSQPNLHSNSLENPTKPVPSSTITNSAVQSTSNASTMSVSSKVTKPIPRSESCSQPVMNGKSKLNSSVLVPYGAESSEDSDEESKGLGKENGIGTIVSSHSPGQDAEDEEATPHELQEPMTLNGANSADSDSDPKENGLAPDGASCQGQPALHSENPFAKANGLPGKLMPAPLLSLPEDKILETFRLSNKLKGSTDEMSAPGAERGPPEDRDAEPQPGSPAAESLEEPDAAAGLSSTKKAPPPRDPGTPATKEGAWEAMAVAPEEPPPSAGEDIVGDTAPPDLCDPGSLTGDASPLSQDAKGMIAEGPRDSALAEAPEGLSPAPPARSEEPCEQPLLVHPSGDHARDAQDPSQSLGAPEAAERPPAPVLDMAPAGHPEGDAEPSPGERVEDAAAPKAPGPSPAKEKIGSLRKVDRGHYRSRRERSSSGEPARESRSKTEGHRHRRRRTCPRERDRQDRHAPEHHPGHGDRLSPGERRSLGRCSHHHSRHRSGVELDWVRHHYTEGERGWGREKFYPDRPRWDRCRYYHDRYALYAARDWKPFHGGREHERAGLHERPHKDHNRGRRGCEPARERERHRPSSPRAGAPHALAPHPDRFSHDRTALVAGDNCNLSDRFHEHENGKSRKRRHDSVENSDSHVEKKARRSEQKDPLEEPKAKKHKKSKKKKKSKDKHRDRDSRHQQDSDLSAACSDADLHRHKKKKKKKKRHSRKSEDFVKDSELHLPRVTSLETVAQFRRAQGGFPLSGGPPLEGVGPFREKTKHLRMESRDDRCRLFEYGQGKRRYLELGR
Method in brief: (§1)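 HEK293T lysate (495 µg per sample, in Tris/CHAPS/IGEPAL buffer with protease inhibitors) was exposed in triplicate for 3 h to fragment at 200 µM or to vehicle, then to Biotin-Ahx-Ub-VS at 0.5 µM final for 1 h. Labelled DUBs were enriched on NeutrAvidin, digested with LysC and trypsin, and analysed by diaPASEF LC-MS/MS. Spectronaut label-free quantities were normalised to the global median, and values are average log2 ratios of fragment over vehicle from an unpaired t-test. Only proteins with ≥2 unique peptides were used.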

USP46 = USP46 (UniProt P62068)
Sequence of USP46 (P62068 whole entry): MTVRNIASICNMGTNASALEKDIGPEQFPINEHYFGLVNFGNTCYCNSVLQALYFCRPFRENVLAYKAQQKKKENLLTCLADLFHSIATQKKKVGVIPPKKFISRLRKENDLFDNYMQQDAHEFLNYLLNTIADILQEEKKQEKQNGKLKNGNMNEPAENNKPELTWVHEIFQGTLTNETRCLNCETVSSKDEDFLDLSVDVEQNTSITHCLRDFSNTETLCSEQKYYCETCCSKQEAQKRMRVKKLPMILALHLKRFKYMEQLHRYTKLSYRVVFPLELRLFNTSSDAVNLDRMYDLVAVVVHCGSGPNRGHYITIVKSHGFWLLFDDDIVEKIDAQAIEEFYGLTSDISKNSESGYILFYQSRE
Method in brief: as §1

USP47 = biological target: T2, USP47 (UniProt Q96K76)
T2 sequence (whole entry): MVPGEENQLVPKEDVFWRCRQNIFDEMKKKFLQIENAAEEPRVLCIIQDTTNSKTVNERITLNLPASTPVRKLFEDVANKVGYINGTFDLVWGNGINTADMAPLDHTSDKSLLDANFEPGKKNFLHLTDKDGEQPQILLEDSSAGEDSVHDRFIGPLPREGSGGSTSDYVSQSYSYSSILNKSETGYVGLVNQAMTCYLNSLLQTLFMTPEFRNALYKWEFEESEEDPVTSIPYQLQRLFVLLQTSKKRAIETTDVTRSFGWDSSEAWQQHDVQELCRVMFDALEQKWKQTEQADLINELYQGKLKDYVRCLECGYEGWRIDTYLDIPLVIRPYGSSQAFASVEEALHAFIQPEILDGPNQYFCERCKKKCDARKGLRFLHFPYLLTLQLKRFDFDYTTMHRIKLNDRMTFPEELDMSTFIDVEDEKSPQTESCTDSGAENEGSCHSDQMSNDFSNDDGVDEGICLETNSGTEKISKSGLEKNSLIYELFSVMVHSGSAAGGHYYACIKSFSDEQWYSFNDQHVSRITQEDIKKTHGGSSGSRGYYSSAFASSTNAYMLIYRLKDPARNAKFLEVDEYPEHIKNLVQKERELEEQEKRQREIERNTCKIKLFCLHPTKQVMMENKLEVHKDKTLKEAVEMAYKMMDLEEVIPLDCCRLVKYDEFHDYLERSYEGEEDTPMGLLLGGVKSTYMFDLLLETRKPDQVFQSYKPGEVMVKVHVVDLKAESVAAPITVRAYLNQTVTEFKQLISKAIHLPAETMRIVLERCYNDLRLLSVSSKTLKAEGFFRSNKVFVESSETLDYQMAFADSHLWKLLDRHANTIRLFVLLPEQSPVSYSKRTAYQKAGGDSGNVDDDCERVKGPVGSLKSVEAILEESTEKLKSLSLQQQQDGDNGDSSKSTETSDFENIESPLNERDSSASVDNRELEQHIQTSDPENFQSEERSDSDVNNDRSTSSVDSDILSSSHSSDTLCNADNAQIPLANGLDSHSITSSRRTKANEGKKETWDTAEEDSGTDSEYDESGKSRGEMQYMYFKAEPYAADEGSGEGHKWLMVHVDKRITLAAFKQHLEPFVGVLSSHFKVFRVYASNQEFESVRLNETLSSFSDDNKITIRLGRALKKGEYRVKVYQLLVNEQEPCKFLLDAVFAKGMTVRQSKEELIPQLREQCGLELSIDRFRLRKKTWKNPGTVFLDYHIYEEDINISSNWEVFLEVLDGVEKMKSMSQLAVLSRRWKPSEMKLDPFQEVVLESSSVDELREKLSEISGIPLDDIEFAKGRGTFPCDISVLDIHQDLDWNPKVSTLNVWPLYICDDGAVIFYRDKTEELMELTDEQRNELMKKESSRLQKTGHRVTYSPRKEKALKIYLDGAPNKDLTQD
Method in brief: as §1

USP48 = biological target: T3, USP48 (UniProt Q86UV5)
T3 sequence (whole entry): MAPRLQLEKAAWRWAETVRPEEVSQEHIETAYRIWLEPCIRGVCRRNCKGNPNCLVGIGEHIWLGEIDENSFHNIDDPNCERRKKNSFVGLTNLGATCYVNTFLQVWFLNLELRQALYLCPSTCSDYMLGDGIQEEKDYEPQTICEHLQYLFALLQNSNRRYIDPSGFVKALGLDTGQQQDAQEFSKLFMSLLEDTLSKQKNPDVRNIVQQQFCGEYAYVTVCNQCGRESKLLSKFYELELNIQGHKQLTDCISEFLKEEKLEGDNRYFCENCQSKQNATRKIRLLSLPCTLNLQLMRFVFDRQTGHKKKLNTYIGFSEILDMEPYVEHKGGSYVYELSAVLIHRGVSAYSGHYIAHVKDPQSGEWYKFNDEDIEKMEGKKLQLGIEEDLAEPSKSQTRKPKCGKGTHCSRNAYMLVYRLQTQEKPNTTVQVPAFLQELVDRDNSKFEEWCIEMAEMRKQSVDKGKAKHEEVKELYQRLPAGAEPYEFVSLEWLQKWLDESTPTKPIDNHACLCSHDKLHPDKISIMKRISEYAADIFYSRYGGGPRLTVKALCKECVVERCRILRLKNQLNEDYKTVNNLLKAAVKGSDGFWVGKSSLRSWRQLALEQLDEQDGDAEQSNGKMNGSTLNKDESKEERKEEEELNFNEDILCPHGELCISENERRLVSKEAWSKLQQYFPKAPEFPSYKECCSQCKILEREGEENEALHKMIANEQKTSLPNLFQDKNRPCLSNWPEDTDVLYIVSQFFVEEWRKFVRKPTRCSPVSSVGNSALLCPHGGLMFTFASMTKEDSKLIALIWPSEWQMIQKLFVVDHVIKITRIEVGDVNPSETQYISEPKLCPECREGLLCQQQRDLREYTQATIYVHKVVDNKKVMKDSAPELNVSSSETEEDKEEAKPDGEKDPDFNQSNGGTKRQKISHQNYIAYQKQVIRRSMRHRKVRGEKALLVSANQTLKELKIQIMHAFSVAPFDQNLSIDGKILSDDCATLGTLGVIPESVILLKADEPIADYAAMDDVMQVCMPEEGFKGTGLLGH
Method in brief: as §1

USP5 = biological target: T4, USP5 (UniProt P45974)
T4 sequence (whole entry): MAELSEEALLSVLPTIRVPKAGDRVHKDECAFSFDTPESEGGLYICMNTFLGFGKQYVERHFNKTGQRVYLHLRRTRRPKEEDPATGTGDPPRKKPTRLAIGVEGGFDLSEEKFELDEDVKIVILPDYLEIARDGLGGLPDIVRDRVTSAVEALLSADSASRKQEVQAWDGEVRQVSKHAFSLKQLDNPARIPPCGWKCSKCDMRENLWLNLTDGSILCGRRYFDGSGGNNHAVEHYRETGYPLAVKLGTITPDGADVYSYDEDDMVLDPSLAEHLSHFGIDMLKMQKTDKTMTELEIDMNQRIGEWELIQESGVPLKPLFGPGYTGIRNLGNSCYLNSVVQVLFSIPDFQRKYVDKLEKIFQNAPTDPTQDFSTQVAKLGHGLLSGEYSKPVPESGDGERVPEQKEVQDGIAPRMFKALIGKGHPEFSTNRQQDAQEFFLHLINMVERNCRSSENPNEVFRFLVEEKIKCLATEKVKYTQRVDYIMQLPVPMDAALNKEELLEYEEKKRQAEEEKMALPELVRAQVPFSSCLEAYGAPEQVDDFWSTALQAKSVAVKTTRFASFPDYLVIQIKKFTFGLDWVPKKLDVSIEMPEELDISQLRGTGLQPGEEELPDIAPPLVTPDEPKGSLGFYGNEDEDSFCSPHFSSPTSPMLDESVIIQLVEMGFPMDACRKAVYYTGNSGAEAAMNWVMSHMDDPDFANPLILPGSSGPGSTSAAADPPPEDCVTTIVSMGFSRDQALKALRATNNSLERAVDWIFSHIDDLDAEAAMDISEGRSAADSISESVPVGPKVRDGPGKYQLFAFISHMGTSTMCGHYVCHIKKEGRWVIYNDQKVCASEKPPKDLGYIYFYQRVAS
Method in brief: as §1

USP54 = USP54 (UniProt Q70EL1)
Sequence of USP54 (Q70EL1 whole entry): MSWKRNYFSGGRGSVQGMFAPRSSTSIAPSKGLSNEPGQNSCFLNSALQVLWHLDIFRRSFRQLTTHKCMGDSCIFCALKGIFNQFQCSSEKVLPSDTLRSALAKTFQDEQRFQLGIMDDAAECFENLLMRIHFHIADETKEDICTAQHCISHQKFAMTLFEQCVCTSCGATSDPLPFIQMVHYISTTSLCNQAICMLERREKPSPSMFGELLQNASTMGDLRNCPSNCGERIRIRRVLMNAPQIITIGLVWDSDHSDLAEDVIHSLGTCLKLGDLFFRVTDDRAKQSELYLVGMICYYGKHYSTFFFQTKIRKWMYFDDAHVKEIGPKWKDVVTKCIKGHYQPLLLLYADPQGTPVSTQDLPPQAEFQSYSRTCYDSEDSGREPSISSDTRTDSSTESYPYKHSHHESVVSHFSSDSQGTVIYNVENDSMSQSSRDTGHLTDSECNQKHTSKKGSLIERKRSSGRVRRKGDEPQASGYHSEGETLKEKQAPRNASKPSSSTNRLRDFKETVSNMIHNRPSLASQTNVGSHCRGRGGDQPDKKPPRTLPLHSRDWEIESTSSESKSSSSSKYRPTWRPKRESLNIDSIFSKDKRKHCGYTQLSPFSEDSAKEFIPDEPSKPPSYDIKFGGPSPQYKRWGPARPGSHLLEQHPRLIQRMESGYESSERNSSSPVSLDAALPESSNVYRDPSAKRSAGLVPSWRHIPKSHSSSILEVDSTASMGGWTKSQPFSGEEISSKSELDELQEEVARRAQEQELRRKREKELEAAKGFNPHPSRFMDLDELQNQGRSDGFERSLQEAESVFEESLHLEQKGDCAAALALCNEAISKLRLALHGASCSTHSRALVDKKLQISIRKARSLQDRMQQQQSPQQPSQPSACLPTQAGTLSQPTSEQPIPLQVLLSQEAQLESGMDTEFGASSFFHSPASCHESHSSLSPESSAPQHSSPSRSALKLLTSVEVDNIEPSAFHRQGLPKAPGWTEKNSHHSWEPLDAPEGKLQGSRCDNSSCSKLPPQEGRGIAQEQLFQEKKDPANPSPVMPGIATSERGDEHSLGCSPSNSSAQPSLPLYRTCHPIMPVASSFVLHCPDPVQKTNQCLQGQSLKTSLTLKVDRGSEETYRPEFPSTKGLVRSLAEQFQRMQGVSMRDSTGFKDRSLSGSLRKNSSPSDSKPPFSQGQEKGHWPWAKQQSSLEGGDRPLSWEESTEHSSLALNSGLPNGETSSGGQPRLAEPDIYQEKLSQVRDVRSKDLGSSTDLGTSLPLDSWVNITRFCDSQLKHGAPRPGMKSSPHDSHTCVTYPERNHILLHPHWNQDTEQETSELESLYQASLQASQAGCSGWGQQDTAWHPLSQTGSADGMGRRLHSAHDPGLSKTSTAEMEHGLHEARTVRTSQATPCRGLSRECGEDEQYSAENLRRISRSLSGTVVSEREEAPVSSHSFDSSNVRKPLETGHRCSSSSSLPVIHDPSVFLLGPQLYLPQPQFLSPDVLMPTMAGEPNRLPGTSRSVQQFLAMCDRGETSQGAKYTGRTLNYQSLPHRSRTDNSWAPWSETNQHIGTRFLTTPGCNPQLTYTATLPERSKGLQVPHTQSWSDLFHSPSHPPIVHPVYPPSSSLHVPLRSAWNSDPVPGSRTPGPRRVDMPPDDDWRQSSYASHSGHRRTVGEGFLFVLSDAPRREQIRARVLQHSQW
Method in brief: as §1

USP7 = USP7 (UniProt Q93009)
Sequence of USP7 (Q93009 whole entry, looked up): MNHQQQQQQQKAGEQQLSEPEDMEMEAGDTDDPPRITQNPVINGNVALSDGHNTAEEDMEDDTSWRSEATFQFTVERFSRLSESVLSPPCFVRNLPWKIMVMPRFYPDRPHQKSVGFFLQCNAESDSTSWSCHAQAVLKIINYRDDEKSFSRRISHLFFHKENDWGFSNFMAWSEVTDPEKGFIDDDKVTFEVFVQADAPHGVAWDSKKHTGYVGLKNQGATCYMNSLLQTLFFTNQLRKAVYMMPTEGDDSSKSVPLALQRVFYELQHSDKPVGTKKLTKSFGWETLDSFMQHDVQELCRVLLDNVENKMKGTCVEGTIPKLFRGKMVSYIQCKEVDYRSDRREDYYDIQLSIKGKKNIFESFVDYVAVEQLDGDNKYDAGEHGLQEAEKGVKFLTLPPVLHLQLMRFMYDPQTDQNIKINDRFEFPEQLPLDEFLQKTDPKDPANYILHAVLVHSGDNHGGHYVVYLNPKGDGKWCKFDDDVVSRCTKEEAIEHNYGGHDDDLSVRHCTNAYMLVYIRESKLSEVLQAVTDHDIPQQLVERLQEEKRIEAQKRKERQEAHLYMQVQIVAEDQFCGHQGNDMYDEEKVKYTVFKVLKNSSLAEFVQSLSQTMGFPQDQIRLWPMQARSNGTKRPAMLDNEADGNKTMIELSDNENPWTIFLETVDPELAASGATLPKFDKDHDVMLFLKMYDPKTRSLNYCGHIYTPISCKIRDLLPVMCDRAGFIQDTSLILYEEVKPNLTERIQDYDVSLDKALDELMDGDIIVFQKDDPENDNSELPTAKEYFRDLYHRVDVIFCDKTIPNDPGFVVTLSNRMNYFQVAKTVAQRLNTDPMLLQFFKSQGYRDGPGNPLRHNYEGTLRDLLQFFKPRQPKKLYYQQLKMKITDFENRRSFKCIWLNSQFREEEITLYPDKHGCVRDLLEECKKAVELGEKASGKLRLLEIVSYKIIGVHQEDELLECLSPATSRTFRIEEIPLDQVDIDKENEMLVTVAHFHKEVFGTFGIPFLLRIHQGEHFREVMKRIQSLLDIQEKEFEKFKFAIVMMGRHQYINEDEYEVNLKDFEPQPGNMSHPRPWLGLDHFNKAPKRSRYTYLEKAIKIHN
Method in brief: as §1

USP8 = biological target: T5, USP8 (UniProt P40818)
T5 sequence (whole entry): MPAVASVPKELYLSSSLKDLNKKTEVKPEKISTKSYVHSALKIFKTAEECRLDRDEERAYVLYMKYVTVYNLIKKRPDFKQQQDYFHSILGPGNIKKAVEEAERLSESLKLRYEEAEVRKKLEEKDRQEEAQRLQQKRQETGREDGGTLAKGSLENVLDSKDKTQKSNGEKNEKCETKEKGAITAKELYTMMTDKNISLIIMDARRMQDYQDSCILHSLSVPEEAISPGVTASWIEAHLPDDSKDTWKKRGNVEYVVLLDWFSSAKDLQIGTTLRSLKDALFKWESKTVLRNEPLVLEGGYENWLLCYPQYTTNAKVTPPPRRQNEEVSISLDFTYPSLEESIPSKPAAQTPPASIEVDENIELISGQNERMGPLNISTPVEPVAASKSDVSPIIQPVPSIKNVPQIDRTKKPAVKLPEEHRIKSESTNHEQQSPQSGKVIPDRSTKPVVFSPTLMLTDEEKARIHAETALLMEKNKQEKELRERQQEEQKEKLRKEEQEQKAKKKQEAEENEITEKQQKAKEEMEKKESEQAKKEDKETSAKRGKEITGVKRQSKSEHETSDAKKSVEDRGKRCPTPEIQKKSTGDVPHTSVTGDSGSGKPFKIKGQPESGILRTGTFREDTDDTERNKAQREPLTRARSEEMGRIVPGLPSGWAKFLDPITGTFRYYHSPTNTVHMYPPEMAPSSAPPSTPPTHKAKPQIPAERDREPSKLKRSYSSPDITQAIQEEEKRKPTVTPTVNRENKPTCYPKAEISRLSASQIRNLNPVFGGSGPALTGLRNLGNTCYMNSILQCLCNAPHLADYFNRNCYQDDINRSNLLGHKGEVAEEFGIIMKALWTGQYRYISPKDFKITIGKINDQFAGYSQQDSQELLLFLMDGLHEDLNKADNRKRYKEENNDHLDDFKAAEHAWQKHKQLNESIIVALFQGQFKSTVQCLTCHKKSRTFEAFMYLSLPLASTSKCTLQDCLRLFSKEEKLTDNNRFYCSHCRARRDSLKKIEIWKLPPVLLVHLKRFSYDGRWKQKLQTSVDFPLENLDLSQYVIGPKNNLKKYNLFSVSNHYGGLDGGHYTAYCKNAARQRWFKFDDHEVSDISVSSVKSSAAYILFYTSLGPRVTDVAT
Method in brief: as §1

Measured: log2 ratio of Biotin-Ahx-Ub-VS probe labelling

O=C(CCl)N1CC2(CCOCC2)C1
inactive: USP42 -0.145 | USP46 0.00462 | USP47 0.0373 | USP48 -0.152 | USP5 0.362 | USP54 0.355 | USP7 -0.055 | USP8 0.147

From the supplement of paper PMC11732987, “Enantioselective OTUD7B fragment discovery through chemoproteomics screening and high-throughput optimisation” (Communications Chemistry, 2025)
